Out of some 39,000 compounds screened, about 1,500 (3.8%) were called active. The list comes from a sample in which actives are over-represented; it also holds similar structures and randomly drawn compounds.
system: HSkMC (human skeletal muscle cells); test: cytotoxicity call (relative viability < 0.9); conditions: 10 µM

Structure (SMILES)	cytotoxicity call
CO[C@@H](C(=O)N(C)C[C@H]1OCc2ccccc2-c2c(n(C)c3ccccc23)C(=O)N([C@H](C)CO)C[C@@H]1C)c1ccccc1	inactive
Cc1noc(C)c1S(=O)(=O)N(C)C[C@H]1Oc2ccc(NS(=O)(=O)c3cn(C)cn3)cc2CC(=O)N([C@@H](C)CO)C[C@@H]1C	inactive
C[C@H](CO)N1C[C@H](C)[C@H](CN(C)Cc2ccc(Oc3ccccc3)cc2)Oc2ccc(NC(=O)Nc3ccc(C(F)(F)F)cc3)cc2C1=O	active
C[C@@H]1CN([C@H](C)CO)C(=O)c2cc(NC(=O)CCCN(C)C)ccc2O[C@H]1CN(C)S(=O)(=O)c1cn(C)cn1	inactive
Cc1noc(C)c1NC(=O)N(C)C[C@H]1OCCCC[C@@H](C)Oc2ccc(NC(=O)C3CCCCC3)cc2C(=O)N([C@H](C)CO)C[C@@H]1C	inactive
C[C@H]1CCCCO[C@H](CN(C)C(=O)Nc2cccc3ccccc23)[C@@H](C)CN([C@@H](C)CO)C(=O)c2cc(NS(=O)(=O)c3cn(C)cn3)ccc2O1	inactive
Cc1ccc(-c2ccc3c(c2)O[C@H](CN(C)C(=O)Nc2ccc(C(F)(F)F)cc2)[C@@H](C)CN([C@H](C)CO)S3(=O)=O)cc1	inactive
CO[C@H]1CN(C)C(=O)c2cc(NC(=O)Nc3cccc(Cl)c3)ccc2OC[C@@H](C)N(C(=O)Nc2c(C)noc2C)C[C@H]1C	inactive
COCC(=O)N(C)C[C@H]1Oc2cc(C#CC(C)(C)O)ccc2S(=O)(=O)N([C@@H](C)CO)C[C@H]1C	inactive
C[C@@H]1CN([C@@H](C)CO)C(=O)c2c(c3ccccc3n2C)-c2ccccc2CO[C@@H]1CN(C)Cc1ccc(C(F)(F)F)cc1	inactive
C[C@@H]1CN([C@H](C)CO)C(=O)c2cc(NC(=O)NC3CCCCC3)ccc2O[C@@H](C)CCCCO[C@H]1CN(C)S(=O)(=O)c1cccs1	inactive
C[C@H]1CN([C@@H](C)CO)C(=O)Cc2cc(NC(=O)c3ccncc3)ccc2O[C@H]1CN(C)Cc1ccc(-c2ccccc2)cc1	inactive
C[C@H]1CN([C@@H](C)CO)S(=O)(=O)c2ccc(/C=C/c3ccccc3)cc2O[C@@H]1CN(C)C(=O)CN1CCOCC1	inactive
Cc1noc(C)c1NC(=O)Nc1ccc2c(c1)C(=O)N([C@@H](C)CO)C[C@H](C)[C@H](CN(C)Cc1ccc(Cl)c(Cl)c1)OCCCC[C@@H](C)O2	inactive
C[C@@H]1CCCCO[C@H](CN(C)S(=O)(=O)c2ccc(F)cc2)[C@@H](C)CN([C@H](C)CO)C(=O)c2cc(NC(=O)Nc3ccc(C(F)(F)F)cc3)ccc2O1	inactive
O=C(Nc1cccc2cccnc12)[C@H]1[C@@H](c2ccc(Br)cc2)CC(=O)N1C(=O)OCc1ccccc1	inactive
C[C@@H](NC(=O)C[C@H]1CC[C@@H](NC(=O)CN2CCOCC2)[C@@H](CO)O1)c1ccccc1	inactive
C[C@H](CO)N1C[C@H](C)[C@@H](CN(C)C)OCCCC[C@H](C)Oc2ccc(NC(=O)Nc3cccc4ccccc34)cc2C1=O	inactive
C[C@H]1CN([C@@H](C)CO)S(=O)(=O)c2ccc(C#Cc3ccncc3)cc2O[C@@H]1CN(C)C(=O)C1CCCCC1	inactive
COc1ccc(NC(=O)Nc2ccc3c(c2)C(=O)N([C@H](C)CO)C[C@H](C)[C@H](CN(C)Cc2ccc(Cl)c(Cl)c2)O3)cc1	inactive
C[C@H]1CN([C@@H](C)CO)C(=O)c2cc(NS(=O)(=O)c3cn(C)cn3)ccc2O[C@H]1CN(C)C(=O)Nc1ccccc1	inactive

Structure (SMILES)	cytotoxicity call
COc1ccc(S(=O)(=O)N(C)C[C@@H]2Oc3ccc(NS(C)(=O)=O)cc3CC(=O)N([C@H](C)CO)C[C@H]2C)cc1	inactive
COc1ccc2c3c([nH]c2c1)[C@H](CO)N(C[C@]13CCN(CC1)Cc1ccc(cc1)F)C(=O)Nc1ccc(cc1)F	inactive
CC(=O)n1cc([C@@H]2C=C(C(=O)N3CCN(Cc4ccccc4)CC3)O[C@H](OCc3ccc(CO)cc3)C2)c2ccccc21	inactive
Cc1ccc(S(=O)(=O)N(C)C[C@H]2Oc3ccc(NC(=O)Nc4ccc(C(F)(F)F)cc4)cc3C(=O)N([C@H](C)CO)C[C@H]2C)cc1	active
COc1cc2nccc(Oc3ccc(NC(=O)c4cn(C(C)C)c(=O)n(-c5ccc(F)cc5)c4=O)cc3F)c2cc1OC	active
CS(=O)(=O)Cc1nc2ccccc2oc1=O	inactive
Cc1noc(C)c1S(=O)(=O)Nc1cccc2c1O[C@@H](CN(C)CC1CC1)[C@@H](C)CN([C@@H](C)CO)C2=O	inactive
C[C@@H]1CN([C@@H](C)CO)C(=O)Cc2cc(NS(=O)(=O)c3ccc(F)cc3)ccc2O[C@@H]1CN(C)Cc1ccc(Cl)c(Cl)c1	active
Nc1nnc(CC(=O)O)[nH]1	inactive
C[C@@H]1CN([C@H](C)CO)C(=O)c2cccc(NC(=O)Nc3ccc(C(F)(F)F)cc3)c2O[C@H]1CN(C)Cc1ccc(Oc2ccccc2)cc1	active
CCOC(=O)c1c(CN2CCN(c3ccc(C)cc3)CC2)n(-c2ccccc2)c2cc(Br)c(OC)cc12	inactive
C[C@@H]1CN([C@@H](C)CO)C(=O)c2cccc(NS(=O)(=O)c3cn(C)cn3)c2O[C@H]1CN(C)C(=O)Nc1ccc2c(c1)OCO2	inactive
C[C@@H]1CN([C@H](C)CO)C(=O)Cc2cc(NC(=O)Nc3ccc(C(F)(F)F)cc3)ccc2O[C@@H]1CN(C)C(=O)NC1CCCCC1	active
Cc1ccc(S(=O)(=O)N(C)C[C@@H]2OCCCC[C@H](C)Oc3ccc(NC(=O)Nc4ccc(F)cc4)cc3C(=O)N([C@@H](C)CO)C[C@@H]2C)cc1	inactive
CS(=O)(=O)Nc1ccc2c(c1)[C@@H]1C[C@H](CC(=O)NCc3ccc(-c4ccccc4)cc3)O[C@H](CO)[C@@H]1O2	inactive
N#Cc1c(Oc2ccc(F)c(NC(=O)Cc3cccc(C(F)(F)F)c3)c2)ccc2nc(NC(=O)C3CC3)sc12	active
C[C@H](CO)N1C[C@H](C)[C@@H](CN(C)C(=O)c2ccc3c(c2)OCO3)Oc2ncc(C#CCN(C)C)cc2C1=O	inactive
C[C@@H]1CCCCO[C@@H](CN(C)C(=O)Cc2ccccc2)[C@@H](C)CN([C@@H](C)CO)C(=O)c2cc(NS(=O)(=O)c3ccc(F)cc3)ccc2O1	inactive
Cn1cnc(CCNC(=O)C[C@H]2CC[C@@H]3[C@H](COC[C@H](O)CN3C(=O)Nc3ccc(C(F)(F)F)cc3)O2)c1	inactive
C[C@@H]1CN([C@@H](C)CO)S(=O)(=O)c2ccc(C#Cc3ccccc3)cc2O[C@@H]1CN(C)C(=O)CN(C)C	inactive
COCC#Cc1ccc([C@H]2[C@H](CO)N3C(=O)CN(C(=O)CN4CCOCC4)C[C@@H]23)cc1	inactive

Structure (SMILES)	cytotoxicity call
COC1=C(OC)C(=O)C(CCCCCCCCCCO)=C(C)C1=O	active
CN(C)CCOc1c(Br)cc(/C=C/C(=O)NCCCOc2c(Br)cc(CCN(C)C)cc2Br)cc1Br	inactive
C[C@@H]1CN([C@@H](C)CO)C(=O)c2cc(NC(=O)Nc3cccc4ccccc34)ccc2O[C@H]1CN(C)Cc1ccc(-c2ccccc2)cc1	inactive
C[C@H](CO)N1C[C@H](C)[C@H](CN(C)Cc2ccc(C(F)(F)F)cc2)Oc2c(NS(=O)(=O)c3ccc(Cl)cc3)cccc2C1=O	active
C[C@H](CO)N1C[C@H](C)[C@H](CN(C)Cc2ccc(Cl)c(Cl)c2)Oc2ccc(NC(=O)Nc3ccc4c(c3)OCO4)cc2C1=O	inactive
C[C@@H]1CCCCO[C@H](CN(C)C)[C@@H](C)CN([C@H](C)CO)C(=O)c2cc(NS(=O)(=O)c3cn(C)cn3)ccc2O1	inactive
C[C@@H]1CCCCO[C@H](CN(C)Cc2ccc(Cl)c(Cl)c2)[C@H](C)CN([C@@H](C)CO)C(=O)c2cc(NS(C)(=O)=O)ccc2O1	inactive
C[C@@H]1CCCCO[C@H](CN(C)C(=O)Cc2ccccc2)[C@H](C)CN([C@H](C)CO)C(=O)c2cc(NS(=O)(=O)c3ccc(Cl)cc3)ccc2O1	inactive
C[C@@H]1CCCCO[C@@H](CN(C)Cc2ccc(C(F)(F)F)cc2)[C@H](C)CN([C@H](C)CO)C(=O)c2cc(NC(=O)Nc3ccccc3)ccc2O1	active
C[C@@H]1CN([C@H](C)CO)S(=O)(=O)c2ccc(C#Cc3ccc(F)cc3)cc2O[C@H]1CN(C)C(=O)CN(C)C	inactive
O=C(CNc1ccc2c(c1)oc1ccccc12)c1ccc(F)cc1	inactive
C[C@H]1CN([C@@H](C)CO)C(=O)c2cc(NC(=O)Nc3ccc4c(c3)OCO4)ccc2O[C@@H]1CN(C)Cc1ccc(Cl)c(Cl)c1	inactive
COc1cccc(NC(=O)N(C)C[C@H]2Oc3cc(C#Cc4ccncc4)ccc3S(=O)(=O)N([C@H](C)CO)C[C@@H]2C)c1	inactive
Cn1cncc1CN1CCO[C@]2(COCCN(S(C)(=O)=O)C2)C1	inactive
CC1CC(OC(=O)c2ccccc2O)CC(C)(C)C1 (stereo not drawn)	active
Cc1noc(C)c1NC(=O)Nc1ccc2c(c1)C(=O)N([C@H](C)CO)C[C@H](C)[C@H](CN(C)Cc1ccncc1)OCCCC[C@H](C)O2	inactive
C[C@@H]1CCCCO[C@@H](CN(C)Cc2ccc(C(F)(F)F)cc2)[C@@H](C)CN([C@H](C)CO)C(=O)c2cc(NC(=O)Nc3ccccc3)ccc2O1	inactive
C[C@@H]1CN([C@H](C)CO)C(=O)c2cccc(NS(=O)(=O)c3cn(C)cn3)c2O[C@H]1CN(C)C(=O)Nc1ccc2c(c1)OCO2	inactive
Nn1c(-c2ccncc2)nncc1=O	inactive
C[C@H](CO)N1C[C@H](C)[C@H](CN(C)CC2CCCCC2)Oc2ccc(NC(=O)Nc3ccc(F)cc3)cc2C1=O	inactive
COc1ccc(S(=O)(=O)N(C)C[C@@H]2OCCCC[C@@H](C)Oc3ccc(NC(=O)c4ccccc4)cc3C(=O)N([C@H](C)CO)C[C@H]2C)cc1	inactive
